# The panel holds about 83,000 compounds, 20% with a hit somewhere; the sample as a whole holds those more often.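 Percent growth is the endpoint: 0 to 100 indicates growth inhibition (40 means 60% inhibition), 0 means no net growth, and negative values indicate cell death.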 Unmarked numbers belong to inactive results. The source made the active and inactive calls. Rule for the calls: active = growth percent below 10; inactive = the rest.
# Tested on: MDA-MB-468 breast
# Experiment: NCI-60 one-dose screen, 48 h (100 = growth as untreated, 0 = no growth, -100 = all killed)
# Conditions: 10 µM unless noted
row,SMILES,growth
1,CCCCCCCCCCCC(=O)OC(C)C(=O)NCCCC (stereo unspecified),105%
2,COc1cc(/C=C/C(=O)c2cc(-c3ccc(C(F)(F)F)cc3)ccc2O)cc(OC)c1OC,57.9%
3,CCCCCN(CCCCC)CC(O)c1c(Cl)ccc2ccccc12 (stereo unspecified),78.9%
4,Cc1cc(Cl)nc(N(CCNc2ccnc3cc(Cl)ccc23)Cc2ccccn2)n1,3.86% (active)
5,CCCCSc1ccc2nc(-c3ccc(OCCCN=C(N)N)cc3)cn2c1,35.6%
6,COc1ccc(C(=O)/C=C/c2cc3ccccc3[nH]c2=O)cc1,17.6%
7,CC1(C)[C@@H](OC(=O)CCC(=O)O)CC[C@]2(C)[C@H]3C(=O)C=C4[C@@H]5C[C@@](C)(C(=O)O)CC[C@]5(C)CC[C@@]4(C)[C@]3(C)CC[C@@H]12,-0.77% (active)
8,O=c1oc2c(cc1-c1ccccc1)c[n+]([O-])c1ccccc21,104%
9,COc1cc(CN2CCO[C@H](COc3cccc(F)c3)C2)ccc1Cl,11.4%
10,COc1ccc(/C=C(\C#N)c2cc3ccccc3n2C)cc1,27.6%
11,C=CCc1nc2ccccc2s1,-14.5% (active)
12,CCOC(=O)C1C(=O)C=C(c2ccccc2)CC1c1sc(N(C)Cc2ccccc2)nc1Cl (stereo unspecified),80.9%
13,O=C(CN1C(=O)S/C(=C\c2ccccc2)C1=O)Nc1ncc(Cc2ccccc2Cl)s1,115%
14,Cc1nc2ccccc2c(C(=O)O)c1O,99.9%
15,COc1cc(C(=O)N/N=C/c2ccc(N(C)C)cc2)cc(OC)c1OC,-12.5% (active)
16,CC(C)(C)c1ccc(OC(=O)Nc2ccccc2)cc1,112%
17,C=CCSc1nnc(-c2ccc(C(C)(C)C)cc2)n1-c1cccc(C(F)(F)F)c1,21.5%
18,CNC(=O)c1cc(Oc2ccc(CC(=O)Nc3cc(C(C)(C)C)cn3C)cc2)ccn1,29.5%
19,C=C(C)C(=O)O[C@H]1C[C@@]2(C)OC(=CC2=O)/C(CO)=C\[C@H]2OC(=O)C(=C)[C@H]12,-34% (active)
20,COc1ccc(-c2nc3sc4c(c3c(=O)[nH]2)CCCC4)c2ccccc12,25%
21,CC(C)=C[C@@H]1c2c(c3ccccc3n(C)c2=O)O[C@H]2c3c(c4ccccc4n(C)c3=O)OC(C)(C)[C@@H]12,61.4%
22,O=C(/C=C/c1csc(Br)n1)NO,19%
23,COc1ccc(-c2[nH]ncc2-c2cc3c(c(OC)c2)OCC(=O)N3)cc1,-6.47% (active)
24,CCCCN(CCCC)CC(O)c1ccc(OCc2ccccc2)c2ccccc12 (stereo unspecified),114%
25,N/C(=N\C(N)=N\c1nc2ccccc2s1)c1cccc(Br)c1,90.6%
26,COc1cc2nc(Cl)nc(Nc3cccc(C(=O)/C=C/c4ccc(Br)cc4)c3)c2cc1OC,85.7%
